This is a sample that favours compounds with a hit; in the whole collection about 10% have one here.
Luc counter = Counterscreen for Luciferase (Kinase-Glo TM) Inhibition; Luciferin 4-monooxygenase (Photuris pensylvanica), Q27757; Kinase-Glo luciferase, ATP luminescence, 8 min; Potency, µM (series often up to 38.3 µM), for the others: at the highest dose activity change, negative = inhibition, actives largely listed as inhibitors; hit rate 0.28% among 200,000; AID 1379, 2008; active = well fitted inhibition curve with a large enough effect; inconclusive = small, poorly fitted or top-dose-only effect; note: potency is the fitted concentration of half-maximal effect; nearly all actives have a fitted effect of over 60% in size
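Inhibition of Kinase-Glo luciferase light generation was assessed at 10 uM ATP in pH 7.2 imidazole buffer, with luminescence measured after eight minutes at ambient temperature.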
IMPase cell inh = qHTS Assay for Identifying the Cell-Membrane Permeable IMPase Inhibitors; 120,000 tested, under 10 active; CHO-M1 cells, IP1 accumulation, HTRF TR-FRET ratio; AID 901, 2007; inhibition (IP1 accumulation), % at 46.1 µM; Inositol monophosphatase 1 (Rattus norvegicus), P97697; active = well fitted curve in the direction sought with a large enough effect in the signal ratio, not every such curve was filed as active; inconclusive = small, poorly fitted or top-dose-only effect, or a change in a side signal; inactive = no such curve, though single readings can be large or run the other way; the % refers to the signal ratio;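 note: cells stimulated with carbachol in lithium chloride buffer; plate controls were DMSO basal wells for no effect and reference inhibitor wells for full effect; higher means more IMPase inhibition seen as more IP1 and lower FRET ratio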
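In this qHTS, compounds (final up to 46 uM) act on CHO-M1 cells that are then activated through the M1 receptor with carbachol, in pH 7.4 buffer containing 50 mM LiCl, for 30 min. IP1 accumulation is quantified by the IP-One immunoassay.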
PNC assembly inh = High Content Assay for Compounds that inhibit the Assembly of the Perinucleolar Compartment; PC3M PTB-GFP, PNC prevalence imaging, 16 h; stronger effect = lower value; activity change (PNC), negative = inhibition, % at 10 µM; hit rate 3.1% among 140,000;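 active = readout at or below -70, meaning at least 70% loss of cells showing the perinucleolar compartment, a nuclear body marking cancer cells; inconclusive = readout between -30 and a set limit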;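 note: plate controls were DMSO wells for no effect and camptothecin positive control wells for full effect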
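Read-out is percentage of cells bearing a perinucleolar compartment, from automated 20x imaging of fixed, Hoechst-stained PC3M PTB-GFP cells. Cells were seeded 4 h, then exposed 16 h to compound (23 nl of library stock) in duplicate plates.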
HPGD block = qHTS Assay for Inhibitors of HPGD (15-Hydroxyprostaglandin Dehydrogenase); purified HPGD, NADH fluorescence kinetic, PGE2 substrate; Potency, µM, for inactives: at the top dose activity change, negative = inhibition, hits mostly inhibitors; hit rate 4.3% among 150,000; AID 894, 2007; note: potency is the fitted concentration of half-maximal effect
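NADH formation kinetics: reaction with 30 uM PGE2 and 1 mM NAD+ (final), 20 nM enzyme, Tris-HCl pH 8 with Tween 20, after 15 min compound preincubation at room temperature. Fluorescence change, last versus first of five reads.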
ALDH1A1 block = qHTS Assay for Inhibitors of Aldehyde Dehydrogenase 1 (ALDH1A1); Purified ALDH1A1, NADH fluorescence, propionaldehyde substrate; hit rate 7.3% among 220,000; AID 1030, 2008; Potency, µM (highest dose often 75.3 µM), without a hit: top-dose activity, negative = inhibition, most hits filed as inhibitors;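 note: potency is the fitted concentration of half-maximal effect; plate controls were no enzyme wells and a reference inhibitor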
Target sequence (P00352 whole entry, looked up): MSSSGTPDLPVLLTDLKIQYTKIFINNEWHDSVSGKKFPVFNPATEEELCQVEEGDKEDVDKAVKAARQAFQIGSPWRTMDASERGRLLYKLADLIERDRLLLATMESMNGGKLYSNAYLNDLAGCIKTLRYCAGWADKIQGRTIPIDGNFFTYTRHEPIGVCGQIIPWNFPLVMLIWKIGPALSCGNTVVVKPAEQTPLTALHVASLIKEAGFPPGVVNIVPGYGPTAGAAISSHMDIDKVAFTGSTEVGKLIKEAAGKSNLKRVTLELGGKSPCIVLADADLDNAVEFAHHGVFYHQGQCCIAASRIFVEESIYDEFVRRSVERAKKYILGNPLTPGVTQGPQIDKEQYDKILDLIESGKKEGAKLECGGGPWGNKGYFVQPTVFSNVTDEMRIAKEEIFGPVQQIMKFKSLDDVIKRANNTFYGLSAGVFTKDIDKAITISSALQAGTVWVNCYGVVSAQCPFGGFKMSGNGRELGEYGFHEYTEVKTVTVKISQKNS
LMNA splice mod = qHTS Assay for Modulators of Lamin A Splicing; HeLa LMNA splicing GFP/RFP minigene ratio, 48 h; Potency, µM (doses to about 46.1 µM), inactives show at the top dose ratio change, negative = inhibition, most hits filed as inhibitors; hit rate 0.01% among 200,000; active = well fitted inhibition curve with a large enough effect in the signal ratio, with a control signal flat, not every such curve was filed as active; inconclusive = small, poorly fitted or top-dose-only effect, or effect the other way, or a change in a side signal; the % refers to the signal ratio; note: potency is the fitted concentration of half-maximal effect
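S3 HeLa stable clones carrying a lamin A-EGFP splicing minigene plus DsRed2 were seeded at 600 cells/well in Opti-MEM with 2% FBS, pin-dosed and incubated 48 h at 37°C. Acumen cytometry (488 nm) gave the GFP/RFP total-intensity ratio.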
An asterisk follows results filed as active; [ ] = another dose, or the depositor's remark. Unless noted, calls come from the whole dose curve; as a rule, active = well fitted inhibition curve with a large enough effect (not every such curve was filed as active); inconclusive = small, poorly fitted or top-dose-only effect, or another doubt; inactive = no such curve, though single readings can be large or run the other way. Unless noted, % is set by controls: 0 for no effect and ±100 for the full control effect.

`CCCCC/C=C\C/C=C\C/C=C\C=C\C1CCCC(=O)O1` (stereo not given) gave Luc counter -3%, HPGD block -5% and ALDH1A1 block 2%.
For Cc1oc2ncn(C)c(=O)c2c1C(=O)N(C)c1ccccc1F the results were LMNA splice mod -2%[46 µM].
Screening COc1ccc(N2CC(NC(=O)COc3ccc4ccccc4c3)CC2=O)cc1 (stereo not given) returned LMNA splice mod 14%[46 µM].
Screening CCOc1ccc(NC(=O)CN2C(=O)COc3ccc(S(=O)(=O)NC4CCCC4)cc32)cc1 returned LMNA splice mod -17%[46 µM].
`CC1(C)C(=O)C2(C(=O)NCc3ccccc3)CCC1C2` (stereo not given) gave Luc counter 4%, IMPase cell inh 16, PNC assembly inh inconclusive, HPGD block -25%, ALDH1A1 block 9% and LMNA splice mod 1%.
CCOC(=O)C(C)Sc1nc2c(c(=O)[nH]c(=O)n2C)n1C/C=C(/C)Cl (stereo not given) was read as Luc counter 3%, IMPase cell inh -2, PNC assembly inh 14, HPGD block 22µM*, ALDH1A1 block 7.1µM* and LMNA splice mod -1%.
`COCCCn1c(SCC(=O)N2CC(=O)Nc3ccccc32)nnc1-c1ccoc1C` gave Luc counter 2%, IMPase cell inh 6, PNC assembly inh -23, HPGD block -12%, ALDH1A1 block -7% and LMNA splice mod 2%.
`Cc1cccc(C(=O)N2CCc3cc(CNC(=O)CCc4ccccc4)ccc32)c1` gave LMNA splice mod 6%[46 µM].
`CC1=CCC(C(=O)O)C(C(=O)O)C1` (stereo not given) gave Luc counter -1%, IMPase cell inh -3, PNC assembly inh inconclusive, HPGD block -6%, ALDH1A1 block -11% and LMNA splice mod -2%.
O=C(NCc1ccccc1)C1CCN(S(=O)(=O)N2CCCCCC2)CC1 was read as Luc counter 2%, PNC assembly inh inconclusive, HPGD block -4%, ALDH1A1 block inconclusive and LMNA splice mod -11%.
`CC(=O)Nc1ccc(NC(=O)C2CC(=O)N(Cc3ccccc3)C2)cc1` (stereo not given) gave Luc counter -2%, ALDH1A1 block 3.5µM* and LMNA splice mod 6%[46 µM].
For CC(=O)Nc1nonc1-n1nnc(C(=O)NCc2ccccc2)c1C the results were Luc counter -2%, IMPase cell inh -2, PNC assembly inh inconclusive, HPGD block inconclusive, ALDH1A1 block 11µM* and LMNA splice mod 14%.
O=c1cc(N2CCc3ccccc3C2)[nH]c(=O)n1-c1ccccc1Cl was read as Luc counter 2%, IMPase cell inh 2, PNC assembly inh 10, HPGD block -15%, ALDH1A1 block 6.3µM* and LMNA splice mod -9%.
For Cc1csc(NC(=O)c2ccccc2O)n1 the results were Luc counter -7%, IMPase cell inh 7, PNC assembly inh 15, HPGD block inconclusive, ALDH1A1 block inconclusive and LMNA splice mod -10%.
COC(=O)c1c(-c2ccc(OC)c(OC)c2)csc1N was read as Luc counter -4%, IMPase cell inh 1, PNC assembly inh -15, HPGD block 28µM*, ALDH1A1 block 4µM* and LMNA splice mod 1%.
`CCOC(CNC(=O)c1ccc(N2CCc3ccccc32)c([N+](=O)[O-])c1)OCC` gave Luc counter -6%, PNC assembly inh inconclusive, HPGD block -19%, ALDH1A1 block 10µM* and LMNA splice mod inconclusive.
CCOC(=O)C1(CC2CCCCO2)CCN(S(=O)(=O)c2cc(C)cs2)CC1 (stereo not given) was read as Luc counter -6% and ALDH1A1 block 10µM*.
Cc1cc(NC(=S)N(Cc2ccc(Cl)cc2)Cc2ccc(C(=O)O)cc2)ccc1Cl was read as Luc counter 11%, ALDH1A1 block -5% and LMNA splice mod 3%[46 µM].
For Cc1ccc2nc(SCC(=O)Nc3cc(C(F)(F)F)ccc3N3CCOCC3)[nH]c2c1 the results were Luc counter -3%, IMPase cell inh -9, PNC assembly inh -104*, HPGD block -2%, ALDH1A1 block 5% and LMNA splice mod -6%.
Screening Cn1c(=O)c2nc(SCC(=O)Nc3cc(Cl)cc(Cl)c3)n(C)c2n(C)c1=O returned LMNA splice mod 17%[46 µM].
For Nn1c(-c2cccc(Br)c2)n[nH]c1=S the results were Luc counter -1%, IMPase cell inh -3, PNC assembly inh -7, HPGD block -28%, ALDH1A1 block 22µM* and LMNA splice mod 1%.
Cc1cc(C)cc(OCCOCCn2c(-c3ccc(Cl)cc3)nc3ccccc3c2=O)c1 was read as IMPase cell inh 2.
COc1ccccc1/C=C/C(=O)NC(=S)Nc1ccc(S(=O)(=O)N(C)c2ccccc2)cc1 was read as Luc counter -4%, IMPase cell inh 2, PNC assembly inh -18, HPGD block -22%, ALDH1A1 block 28µM* and LMNA splice mod 0%.
Screening O=C1c2ccccc2C(=O)C1Cc1cccc2ccccc12 returned Luc counter -3%, IMPase cell inh 2, PNC assembly inh inconclusive, HPGD block 14µM*, ALDH1A1 block inconclusive and LMNA splice mod -7%.
Screening Cc1ccc2cc(CN(Cc3ccccc3)Cc3nnnn3C3CCCC3)c(=O)[nH]c2c1 returned Luc counter 2%, IMPase cell inh 8, PNC assembly inh 34, HPGD block -22%, ALDH1A1 block 10µM* and LMNA splice mod inconclusive.
`N#C/C(=C\c1ccc(-c2cccc(C(F)(F)F)c2)o1)C(=O)Nn1cnnc1` gave Luc counter -1%, PNC assembly inh -29, HPGD block 1.4µM*, ALDH1A1 block 3% and LMNA splice mod -10%.
`CCc1ccc(NC(=O)/C(C#N)=C/c2cn(CC(=O)O)c3ccccc23)cc1` gave Luc counter 4% and ALDH1A1 block 2%.
Cc1ccc(C(=O)COC(=O)c2cccs2)cc1 was read as Luc counter inconclusive, IMPase cell inh -8, PNC assembly inh 78, HPGD block 28µM*, ALDH1A1 block -10% and LMNA splice mod -3%.
